Structures are written as SMILES. Among all 280,000 compounds or so, about 1,100 (0.39%) were called active. A call without a number means that no potency is given here. Not shown: some 7% with an inconclusive outcome. Calls follow the shape of the dose curve; as a rule, active = well fitted inhibition curve with a large enough effect; inconclusive = small, poorly fitted or top-dose-only effect, or effect the other way; inactive = flat fitted curve, though single readings scatter. This excerpt belongs to a sample that is enriched for actives.
Potency is read from the fitted curve at half-maximal effect.

In the assay the target is Microtubule-associated protein tau (Homo sapiens) (UniProt P10636). Description: qHTS for Inhibitors of Tau Fibril Formation, Fluorescence Polarization. Also: nearly all actives have a fitted effect of over 55% in size. As to conditions: K18 P301L tau heparin fibrillization, Alexa594 FP, 6 h; series mostly up to 57.7 µM. An excerpt: NIH Molecular Libraries Probe Production Network [MLPCN]
Microtubule-associated protein tau (Homo sapiens), sequence (P10636 561-689 P618L limits assumed): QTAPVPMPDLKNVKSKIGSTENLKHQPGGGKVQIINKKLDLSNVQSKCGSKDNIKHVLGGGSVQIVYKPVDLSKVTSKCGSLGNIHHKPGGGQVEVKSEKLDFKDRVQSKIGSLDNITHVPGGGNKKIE
NIH Chemical Genomics Center [NCGC]
Assay Provider: Carlo Ballatore, University of Pennsylvania
The microtubule-associated protein tau is an abundant protein in the axons of neurons that stabilizes microtubules. With its ability to modulate microtubule dynamics, tau contributes directly or indirectly, to key structural and regulatory cellular functions. Particularly important is the influence tau exerts on axonal transport, which allows signaling molecules, trophic factors and other essential cellular constituents to travel along the axons. Under pathological conditions, tau becomes sequestered into insoluble aggregates called neurofibrillary tangles. This phenomenon is believed to have pathological consequences by promoting axonal transport deficits that ultimately lead to synaptic dysfunction and neuronal loss. To identify inhibitors of tau aggregation, a heparin-induced tau fibril formation assay was used that employed a recombinantly expressed fragment of tau, K18 (Q242-E372), bearing a P301L mutation (Gustke et al. 1994; Hong et al. 1998).
Gustke, N., B. Trinczek, et al. (1994). "Domains of tau protein and interactions with microtubules." Biochemistry 33(32): 9511-22.
Hong, M., V. Zhukareva, et al. (1998).
Li, W. and V. M. Lee (2006). "Characterization of two VQIXXK motifs for tau fibrillization in vitro." Biochemistry 45(51): 15692-701.
von Bergen, M., S. Barghorn, et al. (2001). "Mutations of tau protein in frontotemporal dementia promote aggregation of paired helical filaments by enhancing local beta-structure." J Biol Chem 276(51): 48165-74.
NCGC Assay Protocol Summary:
For screening, 2 uL/well human K18 P301L (15 uM unlabeled and 0.24 uM Alexa 594-labeled tau final concentrations) in reagent buffer (100 mM sodium acetate pH 7) was dispensed into black solid 1536-well plates (Grenier) using a solenoid-based dispenser. Following transfer of 23 nL compound or DMSO vehicle by a pin tool, 2 uL/well heparin (20 uM final concentration) in reagent buffer was added and the plate centrifuged 15 s at 1000 RPM. Plates were incubated 6 hr at 37 C and then 1 uL/well ThT (30 uM final concentration) was added. After a 1 hr ambient incubation, the plates were read by an Envision (Perkin Elmer) to monitor Alexa 594 FP (555 nm excitation and 632 nm emission).
Keywords: NIH Roadmap, MLPCN, MLI, MLSMR, NCGC, qHTS, tau, tauopathies, Alzheimer's disease, fibril, neurodegeneration, aggregation
(In general: In qHTS, concentration-response curves come from the screen itself.)
In the case of `Cc1c(C(=O)N2CCCC2)oc2c1-c1nn(CC(=O)NCc3ccc(OC(C)C)cc3)cc1CC2`, the Potency entry is “inactive”.

For `CCc1ccccc1NC(=O)N1CCC2(CC1)Oc1ccccc1C(=O)N2Cc1ccccc1F`, the Potency result was “inactive”.

In the case of `CCNS(=O)(=O)c1ccc(NC(=O)Nc2cccc(C(F)(F)F)c2)cc1`, the Potency is 25.1 µM (active).

For the molecule `CC(=O)c1ccc(N2CCN(C(=O)c3ccc4nc[nH]c4c3)CC2)cc1`, the Potency entry is “inactive”.

With `CCOc1ccc(Nc2ncnc3scc(-c4ccc(OC)cc4)c23)cc1`, the Potency result is “inactive”.

Consider `COc1ccc(S(=O)(=O)NC(C)C)cc1C(=O)NC1CCCCC1`, for which the Potency result was “inactive”.

Regarding `Cc1ccc(-c2nc3ccccc3[nH]c2=O)cc1`, the Potency entry was “inactive”.

Take `O=C(Cn1ncc2c3ccccc3n(Cc3ccccc3)c2c1=O)NC1CCCCCC1`: the Potency result was “inactive”.

For the molecule `COc1cccc(NC(=O)NCc2ccc(F)cc2)c1`, the Potency entry was “inactive”.

Consider `CCOc1ccc2nc(Nc3nc4ccc(NC(C)=O)cc4s3)sc2c1`, for which the Potency entry was “inactive”.

`COc1ccc(OC)c(CNC(=O)Cn2nc(C)c3c(C)n(-c4ccccc4)nc3c2=O)c1`: the Potency result is “inactive”.

In the case of `Cc1ccc(Cl)cc1N1CCN(C(=O)C2CCC(CNS(=O)(=O)c3cccs3)CC2)CC1` (configuration not stated), the Potency entry was “inactive”.

Regarding `O=C(OCc1cc(=O)n2nc(C3CC3)sc2n1)c1ccccc1Cl`, the Potency entry was “inactive”.

With `COc1ccc(NC(=O)Cn2c(=O)n(Cc3ccc(C(=O)NCc4ccccc4Cl)cc3)c(=O)c3ccccc32)cc1`, the Potency was 25.1 µM (active).

For `Cc1ccc(C(=O)Nc2ccc(C(=O)O)cc2)cc1S(=O)(=O)Nc1ccccc1`, the Potency entry is “inactive”.

For `CC1=C/C(=N\S(=O)(=O)c2ccccc2)C(C(C)C)=CC1=O`, the Potency entry is “inactive”.

With `COc1ccc(N2C(=O)CSC23C(=O)N(Cc2cccc(F)c2)c2ccccc23)cc1Cl` (configuration not stated), the Potency entry was “inactive”.

`O=C(NCCOc1ccccc1F)Nc1ccc(Br)cc1`: the Potency result is “inactive”.

On to `COc1ccc(-c2cc(C(F)(F)F)n3nc(-c4ccccc4)cc3n2)cc1OC`, for which the Potency result was “inactive”.

`CCOC(=O)N1CCc2c(sc3c2c(=O)n(-c2ccc(CC)cc2)c(=O)n3C)C1`: the Potency entry is “inactive”.

For the molecule `COc1ccc(-c2nc(SCC(=O)N3CCCCC3C)n[nH]2)cc1` (configuration not stated), the Potency entry was “inactive”.

With `Oc1cc(O)c2c(c1)OC(c1ccc(O)c(O)c1)C(O)C2` (configuration not stated), the Potency was 14.1 µM (active).

In the case of `Cc1ccc(Cn2c(=O)n(CCCC(=O)NCc3ccccc3Cl)c(=O)c3ccccc32)cc1`, the Potency entry was “inactive”.

In the case of `CCOc1ccccc1CNCc1c(C(=O)O)c(C)n(Cc2ccc(C)cc2)c1C`, the Potency entry is “inactive”.

As to `O=C(Cn1c(-c2cccs2)cc2ccccc21)NCCc1ccc(Cl)cc1`, the Potency result is “inactive”.

In the case of `COc1cccc(-c2nc(Nc3ccncc3)c3ccccc3n2)c1`, the Potency is 14.1 µM (active).

As for `Cc1cc(Nc2ccccc2)nc(N)n1`, the Potency entry was “inactive”.

On to `CSc1nc(-c2ccccc2)nc(C(Cl)Cl)n1`, for which the Potency entry was “inactive”.

`CC(=O)Nc1ccc2nc(SCCOc3cc(C)cc(C)c3)sc2c1`: the Potency was 12.6 µM (active).

`NS(=O)(=O)c1ccc(CCNC(=O)Nc2ccc(Cl)cc2)cc1`: the Potency result is “inactive”.

Turning to `COc1ccc(C2CC(c3ccccc3)=NN2C(=O)CSc2nccc(=O)[nH]2)cc1` (configuration not stated), the Potency result is “inactive”.

For `CC(=O)c1cccc(NC(=O)c2nc(-c3ccccc3)n(-c3cccc(C)c3)n2)c1`, the Potency result is “inactive”.

Regarding `Brc1ccc(CSc2ccc(-c3ccco3)nn2)cc1`, the Potency entry is “inactive”.

On to `CCc1nc2cccnc2n1-c1ccc(CC(=O)Nc2c(C)cccc2C)cc1`, for which the Potency result was “inactive”.

Take `Cc1cccc(N2CCN(C(=O)c3cnc(N4CCCC4)nc3C)CC2)c1C`: the Potency result is “inactive”.

`CC(=O)Oc1c2c(c3c(c1CC=C(C)C)O[C@@]14C(=CC5CC1C(C)(C)OC4(C/C=C(\C)C(=O)O)C5=O)C3=O)OC(C)(CCC=C(C)C)C=C2` (some centres not stated): the Potency was 35.5 µM (active).

As for `COc1ccc2[nH]cc(/C=C(/C#N)S(=O)(=O)c3ccccc3)c2c1`, the Potency was 28.2 µM (active).

Take `COCC(=O)Nc1nnc(COc2ccccc2)s1`: the Potency entry is “inactive”.

Take `Clc1ccc(CSc2nncn3c2cc2occc23)cc1`: the Potency result is “inactive”.

For the molecule `Cc1cccc(NC(=O)CSc2nc3c([nH]c4ccccc43)c(=O)n2-c2cc(C)cc(C)c2)c1`, the Potency entry is “inactive”.

For `CCOc1ccc(CNC(=O)c2cc(-c3ccc(Cl)s3)nc3ccccc23)cc1`, the Potency result was “inactive”.

`O=C(Nc1ccccc1)Nc1ccccc1C(=O)NCc1ccco1`: the Potency result is “inactive”.

`COc1ccc(NC(=O)CSc2nc3ccccc3[nH]2)cc1`: the Potency entry was “inactive”.

As to `Cc1cccc(NC(=O)Nc2cccc(Oc3c(F)c(F)c(F)c(F)c3F)c2)c1`, the Potency is 8.91 µM (active).

Take `COc1ccccc1CNC(=O)CCn1c(=O)c2ccccc2n(CC(=O)Nc2ccc(Br)cc2F)c1=O`: the Potency entry is “inactive”.

As to `O=C(CCC(=O)N1CC2CCCN2c2ccccc21)NCc1ccccc1Cl` (configuration not stated), the Potency result is “inactive”.

As to `Cc1ccc(NC(=O)Nc2cccc(C(F)(F)F)c2)nc1`, the Potency entry was “inactive”.

`O=C(Nc1ccccc1)Nc1nc2ccccc2s1`: the Potency entry is “inactive”.

For `CSc1ncc(Cl)c(C(=O)Nc2ccc(S(=O)(=O)N3CCCC(C)C3)cc2)n1` (configuration not stated), the Potency result is “inactive”.

`Cc1ccc(OCCn2c(CNc3ccccc3C)nc3ccccc32)cc1`: the Potency entry is “inactive”.

Turning to `COc1cccc(Nc2nc(N)c([N+](=O)[O-])c(NCc3ccco3)n2)c1`, the Potency is 3.16 µM (active).

On to `COc1ccc2c(c1)c(N1CCCC1=O)c(C(=O)Nc1ccccc1C(F)(F)F)n2C`, for which the Potency result is “inactive”.

The values above are taken from PubChem BioAssay AID1468 (National Center for Advancing Translational Sciences (NCATS), 2008).
